Compounds with a hit are over-represented: about 0.74% of the library has one in this group of screens.
MazF activator = increases E. coli MazEF RNase cleavage of RNA | P0AE70 | FAM/BHQ RNA-DNA oligo cleavage fluorescence, 5 h | 350,000 compounds, 0.32% hits | activation, % at 20 µM; in the data active means activation above about 50%
Target sequence (P0AE70 whole entry, looked up): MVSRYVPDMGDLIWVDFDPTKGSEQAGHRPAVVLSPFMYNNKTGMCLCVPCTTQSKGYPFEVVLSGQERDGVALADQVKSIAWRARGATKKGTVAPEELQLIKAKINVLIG
FadD28 FP inh = inhibitors of Mycobacterium tuberculosis FadD28 bisubstrate binding; 360,000 compounds, 0.22% hits; FadD28 bisubstrate probe binding, fluorescence polarization; AID 588549; inhibition, % at 12.5 µM; in the data active means inhibition above about 8.5%, passing the limit was not always enough
Mtb bLac sens = beta-lactam sensitization of Mtb H37Rv; M. tuberculosis H37Rv growth with meropenem, percent inhibition; inhibition, % at 25 µM; 330,000 compounds, 0.27% hits; AID 434955; call rule not given here;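 further: growth measured after seven days incubation then overnight dye step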
BH1578 lux ind = induces V. cholerae light production without autoinducers; V. cholerae BH1578 lux reporter, luminescence, 6 h; activation, % at 18.7 µM; 350,000 compounds, 0.16% hits; in the data active means activation mostly above about 9.7%, no sharp cut-off
Rv3671c protease = inhibitors of M. tuberculosis serine protease Rv3671c; inhibition, % at 5.96 µM; 320,000 compounds, 0.048% hits; P9WHR9; in the data active means inhibition above about 38%;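 further: extracellular domain of Rv3671c used as enzyme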
Target sequence (P9WHR9 whole entry, looked up, the tested form may be a part): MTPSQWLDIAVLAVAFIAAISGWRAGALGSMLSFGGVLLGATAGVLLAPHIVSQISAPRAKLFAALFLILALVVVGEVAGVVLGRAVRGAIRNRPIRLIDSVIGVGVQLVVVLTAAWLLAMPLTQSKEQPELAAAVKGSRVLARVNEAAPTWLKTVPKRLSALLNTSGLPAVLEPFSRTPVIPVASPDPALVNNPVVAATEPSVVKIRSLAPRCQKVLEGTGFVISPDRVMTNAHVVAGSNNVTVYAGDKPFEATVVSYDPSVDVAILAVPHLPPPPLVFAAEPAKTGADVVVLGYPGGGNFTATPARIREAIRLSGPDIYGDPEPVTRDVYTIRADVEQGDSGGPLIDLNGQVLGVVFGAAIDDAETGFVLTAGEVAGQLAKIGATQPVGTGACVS
UGM FP inh = blocks M. tuberculosis UGM enzyme | purified UGM, fluorescence polarization probe displacement | inhibition, % at 10 µM | 320,000 compounds, 0.06% hits; in the data active means inhibition above about 10%, passing the limit was not always enough
A number is an active result; n = inactive; x = no result given; + = active, no number.

SMILES | MazF activator | FadD28 FP inh | Mtb bLac sens | BH1578 lux ind | Rv3671c protease | UGM FP inh
CC(C)Cn1c(S(=O)(=O)O)nc2ccccc21 | n | n | n | n | n | n
CCn1c(/C=C/c2c[nH]c3ccccc23)nc2ccccc2c1=O | n | n | n | n | n | n
Cc1ccc(N=Nc2c(N)[nH]n3c(=O)cc(-c4ccccc4)nc23)cc1 | n | n | n | 32 | n | n
Cc1ccc(C(=O)Oc2oc(-c3ccco3)nc2C=Nc2ccc(Cl)cc2)cc1 | n | n | n | n | n | n
O=C(O)c1[nH]c2ccccc2c1C(c1cc(Cl)cc([N+](=O)[O-])c1O)c1c(C(=O)O)[nH]c2ccccc12 | n | 56.2 | n | n | n | n
CCOC(=O)C1=CN(Cc2cccc(F)c2)S(=O)(=O)N(C)C1c1cccc(OC)c1 (stereo not given) | 50.4 | n | x | n | x | x
CCc1nc2c(OCc3ccccc3C)cccn2c1N(C)C(=O)c1ccco1 | x | n | x | n | x | x
CCOc1cccc2sc(N(CCCN(C)C)C(=O)c3ccc(S(=O)(=O)N4CCc5ccccc5C4)cc3)nc12 | 50 | n | n | n | n | n
Cc1cccc(-c2nnn3c2nc(NCCc2ccc(S(N)(=O)=O)cc2)c2ccccc23)c1 | n | n | n | n | n | n
CC1(C(=O)NS(=O)(=O)c2ccccc2Cl)CCN1C(=O)Cc1cccc2ccccc12 (stereo not given) | x | n | x | n | x | x
Cc1ccc(/C=C2/SC(=O)NC2=S)o1 | n | 15.7 | x | n | x | x
O=C(Nc1cccc(Cl)c1)c1ccc2c(c1)SC1=NS(=O)(=O)CCN12 | 135.9 | n | x | n | x | x
COc1cc(/C=C2\SC(=O)N(CC(=O)Nc3cccc(C)c3)C2=O)cc([N+](=O)[O-])c1O | n | 30.7 | x | n | x | x
O=C(NCc1cccc(C(F)(F)F)c1)c1[nH]c(C(F)(F)F)nc1-c1ccccc1 | x | n | x | x | x | x
Cc1ccc(SCCC(=O)NNC(=O)c2ccccc2F)cc1 | n | n | n | n | n | n
COc1ccc(CN2CCC(C(=O)Nc3ccc(Oc4cccnc4)cc3)CC2)cc1 | n | 15.7 | n | n | n | n
CCOC(=O)C1(C)CCN1C(=O)c1cc(F)cc(F)c1 (stereo not given) | x | n | x | n | x | x
CCN(CC)c1ccc(/C=c2/sc3nnc(-c4ccccc4C)n3c2=O)cc1 | n | n | n | n | n | n
Cc1ccc(S(=O)(=O)N2CCOCC2)s1 | n | n | n | n | n | n
C=C(CCO)C1=CCN(S(=O)C(C)(C)C)[C@H]1CCO (stereo not given in full) | n | n | x | n | x | x
CCOC(=O)C(C(=O)OCC)c1cc(Br)c2noc3c2c1C(=O)c1ccccc1-3 | 178 | n | n | n | n | n
NNC(=S)Nc1cccc(-c2n[nH]c(=S)o2)c1 | n | 9.5 | n | n | n | n
CC(=O)c1ccc(NC(=O)Nc2ccc(NS(=O)(=O)c3ccc(C)cc3)cc2)cc1 | n | 11.2 | n | n | n | n
CC(C)C[C@@H](CN)NC(=O)c1nc[nH]c1C(=O)N[C@@H](CC(C)C)C(=O)CNC[C@H](C)NC(=O)c1nc[nH]c1C(=O)N[C@@H](CC(=O)O)C(=O)O | n | n | x | n | x | x
Cc1cccc(NC(=O)Cn2c(=O)oc3ccccc32)c1 | n | 34.6 | n | n | n | n
SMILES | MazF activator | FadD28 FP inh | Mtb bLac sens | BH1578 lux ind | Rv3671c protease | UGM FP inh
CC(C)C(=O)Nc1cccc(C(=O)Nc2ccc(S(=O)(=O)N3CCOCC3)cc2)c1 | 160 | n | n | n | n | n
COC(=O)c1sc2nc(SCc3cccc(F)c3)n(N)c(=O)c2c1C | 133 | n | n | n | n | n
O=C(Nc1ccc(Cl)c(C(F)(F)F)c1)C1Cc2c(-c3ccc4c(c3)OCO4)ccnc2O1 (stereo not given) | x | n | x | n | x | x
O=C(O)c1cc(N/N=C/C(Cl)=C/c2ccccc2)ccc1Cl | n | 18.9 | n | n | n | n
CC1(C)CC(=O)C(C=Nc2ccc(O)cc2)=C(O)C1 | n | n | n | n | n | n
O=C(Nc1ccc(F)cc1)Nc1ccc(N2CCCC2)c(S(=O)(=O)Nc2ccccc2Cl)c1 | 52.7 | n | n | n | n | n
O=S(=O)(O)c1cccc2cccc(Nc3ccccc3)c12 | n | 80.9 | n | n | n | n
CN1C(=O)C2C(c3ccc(N(C)C)cc3)NN(Cc3ccccc3)C2C1=O (stereo not given) | n | n | n | n | n | n
CN=c1scc(-c2ccccc2F)n1/N=C/c1ccc(O)c(O)c1O | n | 9.1 | x | n | x | x
Cn1cccc1/C=C1/C(=O)NC(=S)N(Cc2ccc(F)cc2)C1=O | n | 44 | n | n | n | n
CC(N)=Nc1ccc([N+](=O)[O-])cc1 | n | n | n | n | n | 14.2
COc1cc(C2C(C#N)=C(N)OC3=C2C(=O)CC(C)(C)C3)c([N+](=O)[O-])cc1OC (stereo not given) | n | n | n | n | n | n
C#CCN1[C@@H]2CCN(C2)c2cc(Br)ccc2S1(=O)=O | n | n | x | n | x | x
CCOc1ccccc1Nc1nnc(SCC(=O)NC2CCS(=O)(=O)C2)s1 (stereo not given) | n | n | n | n | n | n
NS(=O)(=O)c1ccc(CCNc2nc3c(-c4cccc(F)c4)nnn3c3ccccc23)cc1 | 109 | n | n | n | n | n
CCOC(=O)c1cc2c(c(-c3cccc(-c4cc5ccccc5o4)c3)n1)[C@@H](CCO)N(S(=O)C(C)(C)C)C2 (stereo not given in full) | x | n | x | x | x | x
CCCCCCCCCCCCCCCC[N+](C)(C)CC | n | 18.8 | n | n | n | n
CCOc1ccc(C(=O)NC(=S)Nc2cccnc2)cc1 | n | n | n | n | n | 12
CC1=CN2C(=N)/C(=C/c3ccc([N+](=O)[O-])o3)C(=O)N=C2S1 | 116.1 | n | n | n | n | n
CCCCCC(O)CCCC(=O)O (stereo not given) | n | n | x | n | x | x
CC(C)C1Nc2ccc(C(=O)O)cc2C2C=CCC21 (stereo not given) | n | 9.3 | n | n | n | n
COc1ccccc1OCCCCn1ncc2ccc(OC)c(OC)c2c1=O | n | n | n | n | n | n
CCCCCn1c(=O)c(C(=O)c2ccccc2)nc2ccccc21 | n | n | n | n | n | n
O=C(Nc1nc2ccc(SC(F)F)cc2s1)c1ccc(NS(=O)(=O)c2ccc(F)c(F)c2)cc1 | n | 17 | n | n | n | n
Cc1cc(NC(=O)/C(C#N)=C\c2ccc(-c3ccc(SC(F)F)cc3)o2)n(-c2ccccc2)n1 | 431.7 | n | x | n | x | x

Assay outcomes (PubChem)
